An excerpt weighted towards active compounds, which were near 6.8% of everything screened.
MCF10A rereplic: induces DNA re-replication in MCF 10a normal breast cells. MCF 10A DNA re-replication, Hoechst nuclear intensity, 48 h. Potency, µM (top dose mostly 46.1 µM), for inactives: top-dose activity, positive = re-replication, hits mostly activators. actives 2.9% (n = 350,000). AID 624296; further: % of control where 0% means no effect; nearly all actives have a fitted effect of over 50% in size
KB-3-1 cytotox: KB-3-1 parental cell cytotoxicity. actives 1.4% (n = 400,000). KB-3-1 viability, CellTiter-Glo ATP luminescence, 72 h. AID 1347075. Potency, µM (titrated, usually from 46.1 µM), most hits filed as cytotoxic; further: on the % scale 0 is the no-effect control and ±100 the full control effect; nearly all actives have a fitted effect of over 60% in size
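KB-3-1 parental drug-naive adenocarcinoma cells in DMEM/10% FBS, incubated 72 h at 37 C with pin-transferred compounds across a concentration series. Viability by CellTiter-Glo luminescence; concentration-response curves fitted after normalization.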
PTAP TSG101 blk: blocks PTAP/TSG101 interaction to inhibit HIV-1 budding | Q99816 | Fluorescence polarization, FITC-PTAP peptide / Tsg101 binding | Potency, µM (titrated, usually from 115 µM), without a hit: at the highest dose activity change, negative = inhibition, usual class: inhibitors | 340,000 tested, under 10 active; active means well fitted inhibition curve with a large enough effect in the main read-out, with a control signal flat, not every such curve was filed as active; inconclusive means small, poorly fitted or top-dose-only effect, or effect the other way, or a change in a side signal; inactive means no such curve, though single readings can be large or run the other way; further: % of control where 0% means no effect
Target sequence (Q99816 whole entry, looked up): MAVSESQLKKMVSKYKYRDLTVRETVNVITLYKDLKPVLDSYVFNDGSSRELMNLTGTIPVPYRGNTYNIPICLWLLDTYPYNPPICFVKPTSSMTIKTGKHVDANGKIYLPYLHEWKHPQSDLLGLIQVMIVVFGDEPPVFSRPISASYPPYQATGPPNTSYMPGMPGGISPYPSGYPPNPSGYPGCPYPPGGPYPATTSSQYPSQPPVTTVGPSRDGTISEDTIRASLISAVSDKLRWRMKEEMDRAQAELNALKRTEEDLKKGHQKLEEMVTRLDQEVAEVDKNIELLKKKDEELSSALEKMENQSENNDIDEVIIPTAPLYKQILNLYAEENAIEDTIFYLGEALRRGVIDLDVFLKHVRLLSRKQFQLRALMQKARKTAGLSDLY
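Tsg101 binding domain (10 uM final) was mixed with compound and a FITC-labeled PTAP peptide (50 nM final) in HEPES pH 7.5 buffer with NaCl, Tween 20, EDTA and TCEP; fluorescence polarization was read after 20 min at r.t.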
KB-V1 MDR tox: kills drug-selected multidrug resistant KB-V1 cells; Potency, µM (series often up to 46.1 µM), actives largely listed as cytotoxic; actives 3.4% (n = 400,000); KB-V1 MDR cells viability, CellTiter-Glo, 72 h; AID 1347076; further: on the % scale 0 is the no-effect control and ±100 the full control effect; nearly all actives have a fitted effect of over 60% in size
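KB-V1, DMEM (no phenol red) + 10% FBS; cpd pin-transferred, titration series; 72 h, 37 degrees C; CellTiter-Glo, luminescence. Data normalized, curve-fit.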
SW480 rerep: inducers of DNA re-replication in SW480 colon cancer cells; SW480 DNA re-replication, Hoechst DNA content imaging, 48 h; Potency, µM (highest dose often 46.1 µM), for inactives: top-dose re-replication activation, hits mostly activators; actives 1.8% (n = 340,000); AID 624297; further: % of control where 0% means no effect; nearly all actives have a fitted effect of over 55% in size
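Readout is total intensity of Hoechst-stained nuclei, excited at 405 nm and collected at 500-530 nm. Compound treatment lasted 48 hr at 37 C in 5% CO2 before staining.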
PINK1 modulator: changes PINK1 expression. AID 624263. PINK1 immunofluorescence, high-content cytometry, 24 h. actives 0.2% (n = 410,000). Potency, µM (titrated, usually from 76.6 µM), for the others: top-dose activation (PINK1 increase), usual class: activators; active means well fitted activation curve with a large enough effect; inconclusive means small, poorly fitted or top-dose-only effect; cell line not stated here; further: % of control where 0% means no effect; nearly all actives have a fitted effect of over 65% in size
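A stable cell line was treated with compounds at 5 concentrations for 24 hours, with CCCP as control. PINK1 levels and mitochondrial localization were measured by immunofluorescence with mitochondrial, cell and nuclear markers after fixation, read by laser-scanning cytometry.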
Numbers without * were called inactive; [ ] = another dose, or the depositor's remark. Unless noted, the call rests on the fitted dose curve; in most records, active means well fitted curve in the direction sought with a large enough effect; inconclusive means small, poorly fitted or top-dose-only effect, or another doubt; inactive means no such curve, though single readings can be large; an effect the other way counts as inactive or inconclusive. Potency means the concentration at half of the fitted maximal effect.

What do the screens show for `Cc1ccc(S(=O)(=O)Nc2ccccc2NS(=O)(=O)c2ccc(C)cc2)cc1`?
KB-3-1 cytotox: inconclusive; KB-V1 MDR tox: 21µM*; PINK1 modulator: -1%

Results for COc1ccc(S(=O)(=O)NCc2ccccn2)cc1NC(=O)c1ccccc1C ?
MCF10A rereplic: 3.7µM*; KB-3-1 cytotox: 15µM*; PTAP TSG101 blk: 0%; KB-V1 MDR tox: inconclusive; SW480 rerep: 7.3µM*; PINK1 modulator: 2%

Results for COc1ccc2c(c1)NC(c1cccnc1)=NC(c1ccc(F)cc1)=N2 ?
KB-3-1 cytotox: inactive; KB-V1 MDR tox: inactive; PINK1 modulator: 7%

What do the screens show for `CCOc1ccc(NC(=O)Nc2cc(OCC(F)(F)F)cc(OCC(F)(F)F)c2)cc1`?
MCF10A rereplic: inconclusive; KB-3-1 cytotox: inconclusive; PTAP TSG101 blk: -4%; KB-V1 MDR tox: inactive; SW480 rerep: inconclusive; PINK1 modulator: inconclusive

Results for CCc1ccc2c(c1)/C(=C/C(=O)c1cccs1)C(=O)N2 ?
MCF10A rereplic: inconclusive; KB-3-1 cytotox: inconclusive; PTAP TSG101 blk: -2%; KB-V1 MDR tox: inconclusive; SW480 rerep: 9.2µM*; PINK1 modulator: 3%[38.3 µM]

Results for COc1ccc(C2c3c(oc4ccc(Cl)cc4c3=O)C(=O)N2CCCN(C)C)cc1OC (stereo not given) ?
PINK1 modulator: -2%

What do the screens show for `COc1ccccc1N(CC(=O)NCC1CCCO1)C(=O)CNS(=O)(=O)c1ccc(Cl)cc1` (stereo not given)?
MCF10A rereplic: 0%; KB-3-1 cytotox: inactive; PTAP TSG101 blk: -4%; KB-V1 MDR tox: inactive; SW480 rerep: 0.73µM*; PINK1 modulator: 2%

Results for CCC(C)(C)NC(=O)C(c1cccn1C)N(Cc1ccc(OC)cc1)C(=O)Cn1nnc2ccccc21 (stereo not given) ?
MCF10A rereplic: 1%; KB-3-1 cytotox: inconclusive; PTAP TSG101 blk: 0%; KB-V1 MDR tox: inconclusive; SW480 rerep: inconclusive; PINK1 modulator: 18%

Results for CCN(CC)S(=O)(=O)c1cc(C(=O)Nc2cccnc2)ccc1Cl ?
MCF10A rereplic: -4%; KB-3-1 cytotox: inactive; PTAP TSG101 blk: -1%; KB-V1 MDR tox: inactive; SW480 rerep: 0%; PINK1 modulator: inconclusive

What do the screens show for `Cc1ccc2nc3n(c(=O)c2c1)-c1cc2ccccc2cc1C(=O)NC3Cc1ccc(O)cc1` (stereo not given)?
KB-3-1 cytotox: inconclusive; KB-V1 MDR tox: inactive; PINK1 modulator: 1%

How did O=C(NC(c1ccc(F)cc1)c1ccc2ccccc2n1)C1CCN(CCOc2ccc(F)cc2)CC1 (stereo not given) do in these assays?
KB-3-1 cytotox: inconclusive; KB-V1 MDR tox: 18µM*; PINK1 modulator: 0%

How did C/C(Cl)=C\Cn1c(O)c(N=NC(N)=S)c2ccccc21 do in these assays?
MCF10A rereplic: 15%; KB-3-1 cytotox: inconclusive; PTAP TSG101 blk: 0%; KB-V1 MDR tox: 9.2µM*; SW480 rerep: inconclusive; PINK1 modulator: 3%

How did O=S(=O)(Nc1ccccc1)c1ccc(-c2cnc(C3CC3)o2)cc1 do in these assays?
MCF10A rereplic: inconclusive; KB-3-1 cytotox: inconclusive; PTAP TSG101 blk: 3%; KB-V1 MDR tox: inconclusive; SW480 rerep: -17%; PINK1 modulator: 7%

How did CC(=O)c1ccc(N2CCN(C(=O)c3ccccc3SCC(=O)NCc3ccco3)CC2)c(F)c1 do in these assays?
MCF10A rereplic: 1%; KB-3-1 cytotox: inactive; PTAP TSG101 blk: -1%; KB-V1 MDR tox: 21µM*; SW480 rerep: -8%; PINK1 modulator: 0%

What do the screens show for `COc1ccc(NC(=O)N2CCN3CCCCC3C2)cc1OC` (stereo not given)?
PINK1 modulator: 1%

How did Cc1cccc2c(N3CCCC3)nc(CNS(=O)(=O)c3ccccc3Cl)nc12 do in these assays?
PINK1 modulator: 0%

How did Cc1cccc(NC(=O)CSc2nc3ccccc3nc2N2CC(C)OC(C)C2)c1 (stereo not given) do in these assays?
MCF10A rereplic: inconclusive; KB-3-1 cytotox: inconclusive; PTAP TSG101 blk: 0%; KB-V1 MDR tox: inactive; SW480 rerep: inconclusive; PINK1 modulator: 5%

Results for CC(C(=O)Nc1cc([N+](=O)[O-])ccc1Cl)N1CCN(c2ccccc2O)CC1 (stereo not given) ?
MCF10A rereplic: inconclusive; KB-3-1 cytotox: inconclusive; PTAP TSG101 blk: 2%; KB-V1 MDR tox: 10µM*; SW480 rerep: 16%; PINK1 modulator: 3%

What do the screens show for `O=Nc1ccc(O)c2ncccc12`?
MCF10A rereplic: 13%; KB-3-1 cytotox: 21µM*; PTAP TSG101 blk: -6%; KB-V1 MDR tox: 23µM*; SW480 rerep: inconclusive; PINK1 modulator: 9%

What do the screens show for `CCCCCCn1c(CN2CCN(Cc3ccccc3)CC2)nc2c1c(=O)n(C)c(=O)n2C`?
MCF10A rereplic: inconclusive; KB-3-1 cytotox: inconclusive; PTAP TSG101 blk: -4%; KB-V1 MDR tox: 18µM*; SW480 rerep: -11%; PINK1 modulator: 12%[38.3 µM]

Results for CCOc1ccccc1C1C(C(=O)OC)=C(N)OC2=C1C(=O)CCC2 (stereo not given) ?
MCF10A rereplic: -3%; KB-3-1 cytotox: inactive; PTAP TSG101 blk: -1%; KB-V1 MDR tox: inactive; SW480 rerep: 2%; PINK1 modulator: 1%[38.3 µM]

How did CC(=O)c1nc2ccccc2n1CCc1ccccc1 do in these assays?
MCF10A rereplic: 1.8µM*; KB-3-1 cytotox: inactive; PTAP TSG101 blk: -4%; KB-V1 MDR tox: inactive; SW480 rerep: -22%; PINK1 modulator: 4%

How did CCN(N=O)c1ccc(C=C2C=Cc3ccccc32)cc1 do in these assays?
MCF10A rereplic: inconclusive; KB-3-1 cytotox: inactive; PTAP TSG101 blk: -2%; KB-V1 MDR tox: 21µM*; SW480 rerep: -4%; PINK1 modulator: 0%

What do the screens show for `CC(C)(C)C1CCC(OCC(O)CN2CCN(c3ccccc3)CC2)CC1` (stereo not given)?
MCF10A rereplic: 21µM*; KB-3-1 cytotox: inactive; PTAP TSG101 blk: -5%; KB-V1 MDR tox: inconclusive; SW480 rerep: 2%; PINK1 modulator: 7%

How did Cc1oc2ncn(C)c(=O)c2c1C(=O)NCc1ccc(Cl)cc1 do in these assays?
KB-3-1 cytotox: inactive; KB-V1 MDR tox: inactive; PINK1 modulator: 0%

How did COc1cccc(C(=O)/C=C/Nc2cc(C)ccc2O)c1 do in these assays?
MCF10A rereplic: 100%; KB-3-1 cytotox: inactive; PTAP TSG101 blk: -4%; KB-V1 MDR tox: inconclusive; SW480 rerep: 18µM*; PINK1 modulator: 4%[38.3 µM]

Results for Cc1ccc(-n2nc(CO)c(C(=O)NC(C)CCCc3ccccc3)n2)cc1 (stereo not given) ?
PINK1 modulator: 0%

How did CC(C)c1cnc2c(c1SCC(=O)c1ccc(Cl)cc1)c(=O)n(C)c(=O)n2C do in these assays?
PINK1 modulator: 0%

What do the screens show for `COc1cccc(C(=O)N/N=C(/c2ccccc2)c2ccccn2)c1`?
MCF10A rereplic: inconclusive; KB-3-1 cytotox: inconclusive; PTAP TSG101 blk: -6%; KB-V1 MDR tox: inactive; SW480 rerep: inconclusive; PINK1 modulator: 3%
